Source: PubChem BioAssay
Anesthetic bind: binds horse apoferritin like a general anesthetic | P02791 | apoferritin/1-aminoanthracene competitive binding, fluorescence | Potency, µM (titrated, usually from 77.5 µM), without a hit: at the top dose activity change, negative = displacement, most hits filed as inhibitors | hit rate 0.074% among 350,000; note: potency is the fitted concentration of half-maximal effect; % is set by controls: 0 for no effect and ±100 for the full control effect; nearly all actives have a fitted effect of over 20% in size
Target sequence (P02791 2-175 limits assumed): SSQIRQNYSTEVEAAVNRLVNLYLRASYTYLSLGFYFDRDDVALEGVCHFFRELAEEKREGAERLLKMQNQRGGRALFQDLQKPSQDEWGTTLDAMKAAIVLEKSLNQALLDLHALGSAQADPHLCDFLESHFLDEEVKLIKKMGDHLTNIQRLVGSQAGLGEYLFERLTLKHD
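Read-out: endpoint 1-AMA fluorescence, excitation 380 nm and emission 535 nm, after compounds sit 10 min at room temperature with 10 uM horse-spleen apoferritin in 50% saturated 1-AMA/PBS. Values come from four-parameter Hill fits.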
ERG Ets-DNA blk: inhibitors of human ERG Ets domain-DNA interaction. hit rate 0.028% among 370,000. P11308. fluorescence polarization, His-ERG Ets domain / labelled DNA. Potency, µM (doses to about 76.9 µM), without a hit: at the highest dose FP activity, negative = inhibition, most hits filed as inhibitors; active = well fitted inhibition curve with a large enough effect in the polarisation, with a control signal flat; inconclusive = small, poorly fitted or top-dose-only effect, or effect the other way, or a change in a side signal; inactive = no such curve, though single readings can be large or run the other way; the % refers to the polarisation;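 note: polarization taken with two DNA probes labelled with fluorescein and Texas red; potency is the fitted concentration of half-maximal effect; % of control where 0% means no effect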
Target sequence (P11308 whole entry, looked up, the tested form may be a part): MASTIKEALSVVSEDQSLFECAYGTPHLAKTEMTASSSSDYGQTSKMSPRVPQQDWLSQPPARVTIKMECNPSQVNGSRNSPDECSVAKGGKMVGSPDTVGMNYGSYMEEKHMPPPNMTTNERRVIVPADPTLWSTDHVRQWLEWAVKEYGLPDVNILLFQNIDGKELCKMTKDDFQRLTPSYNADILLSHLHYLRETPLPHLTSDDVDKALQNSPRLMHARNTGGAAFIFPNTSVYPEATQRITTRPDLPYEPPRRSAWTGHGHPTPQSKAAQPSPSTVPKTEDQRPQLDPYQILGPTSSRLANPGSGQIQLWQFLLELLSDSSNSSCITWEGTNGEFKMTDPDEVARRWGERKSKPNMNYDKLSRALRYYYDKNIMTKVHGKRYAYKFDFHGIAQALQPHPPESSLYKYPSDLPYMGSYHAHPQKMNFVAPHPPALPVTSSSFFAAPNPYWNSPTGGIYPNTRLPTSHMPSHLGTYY
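His-tagged ERG Ets domain (1 uM in the protein solution; 300mM KCl, 50mM Tris-HCl, 1mM EDTA, 1mM DTT, pH 7.5) received compound, then a probe mix of 5 nM fluorescein-DNA and 100nM Texas-615-DNA. Fluorescence polarization was read for both dyes.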
TSG101-PTAP inh: blocks PTAP/TSG101 interaction to inhibit HIV-1 budding; Q99816; 340,000 tested, under 10 active; Potency, µM (top dose mostly 115 µM), for inactives: at the top dose activity change, negative = inhibition, most hits filed as inhibitors; Fluorescence polarization, FITC-PTAP peptide / Tsg101 binding; active = well fitted inhibition curve with a large enough effect in the main read-out, with a control signal flat, not every such curve was filed as active; inconclusive = small, poorly fitted or top-dose-only effect, or effect the other way, or a change in a side signal; inactive = no such curve, though single readings can be large or run the other way; note: potency is the fitted concentration of half-maximal effect; % of control where 0% means no effect
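Tsg101 binding domain (10 uM final) was mixed with compound and a FITC-labeled PTAP peptide (50 nM final) in HEPES pH 7.5 buffer with NaCl, Tween 20, EDTA and TCEP; fluorescence polarization was read after 20 min at r.t.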
IDH1 R132H inh: human IDH1 R132H inhibition; O75874; IDH1-R132H enzyme, NADPH consumption, diaphorase/resazurin fluorescence; Potency, µM (highest dose often 76.6 µM), for inactives: at the highest dose activity change, negative = inhibition, hits mostly inhibitors; hit rate 0.093% among 390,000; note: potency is the fitted concentration of half-maximal effect; % is set by controls: 0 for no effect and ±100 for the full control effect; nearly all actives have a fitted effect of over 65% in size
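IDH1-R132H (0.5 ug/mL dispensed) in pH 7.5 Tris buffer was preincubated 30 min with compound, then given a substrate mix of 0.016 mM NADPH and 2 mM alpha-KG for 80 min at room temperature; remaining NADPH was read by diaphorase/resazurin fluorescence.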
IDH1 autofl: counter-screen for mutant IDH1 inhibitors: fluorescence interference. shares compounds with IDH1 R132H inh. Resorufin detection reagent fluorescence interference, cell-free. inhibition of signal, % at 51.2 µM. 750 tested, under 10 active;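 note: 0% = wells with normal resorufin and full inhibition = wells lacking resorufin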
WT IDH1 inh: wild-type IDH1 (human) inhibition counterscreen | Potency, µM (highest dose often 115 µM), for inactives: top-dose activity change, negative = inhibition, actives largely listed as inhibitors | shares compounds with IDH1 R132H inh | WT IDH1 enzyme, NADPH diaphorase/resazurin fluorescence | AID 623995 | hit rate 9% among 750;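 note: potency is the fitted concentration of half-maximal effect; 0% = full WT IDH1 enzyme control and full inhibition = no enzyme wells; nearly all actives have a fitted effect of over 55% in size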
mIDH1 confirm: mutant IDH1 (human) inhibition, confirmed | shares compounds with IDH1 R132H inh | IDH1 R132H enzyme, NADPH diaphorase/resazurin fluorescence | AID 624002 | Potency, µM (titrated, usually from 76.6 µM), without a hit: at the highest dose activity change, negative = inhibition, most hits filed as inhibitors | hit rate 83% among 750; note: potency is the fitted concentration of half-maximal effect; nearly all actives have a fitted effect of over 50% in size
Numbers without * were called inactive; ? = inconclusive; . = not tested or not shown; [ ] = another dose, or the depositor's remark. Only some compounds are listed: those with a hit (about 0.18% of all), similar ones and a draw of the others. Unless noted, calls come from the whole dose curve; as a rule, active = well fitted curve in the direction sought with a large enough effect; inconclusive = small, poorly fitted or top-dose-only effect, or another doubt; inactive = no such curve, though single readings can be large; an effect the other way counts as inactive or inconclusive.

SMILES	Anesthetic bind	ERG Ets-DNA blk	TSG101-PTAP inh	IDH1 R132H inh	IDH1 autofl	WT IDH1 inh	mIDH1 confirm
CCOC(=O)C1CCCN(C(=S)NC2CCCC2)C1 (centres undefined)	-8%	-5%	-3%	?	1	11%	-2%
Cc1ccc(N(C(=O)c2sc(C)nc2C)C(C(=O)NCc2ccco2)c2ccccc2)cc1 (centres undefined)	8%	.	-8%	?	-8	-1%	35µM*
Cc1cc(NC(=O)CCC(=O)N(c2ccccc2)C(C(=O)NC2CCCCC2)c2cccs2)no1 (centres undefined)	-19%	-12%	0%	?	0	-5%	16µM*
CN1C(c2ccccc2)CCOS1(=O)=O (centres undefined)	-12%	2%	-1%	10%	.	.	.
CC1CN(CCC(=O)Nc2ccc3c(c2)OCO3)CC(C)O1 (centres undefined)	-9%	9%	-1%	3%	.	.	.
COc1ccc(N)c2c1C(=O)c1ccccc1C2=O	-3%	?	5%	5%	.	.	.
O=C(CSc1nc(-c2ccccc2)cc(=O)[nH]1)N1CCc2ccccc21	-8%	5%	-1%	-1%	.	.	.
O=C(CCCC(=O)N(c1ccc2c(c1)OCCO2)C(C(=O)NC1CCCCC1)c1ccc(F)cc1)Nc1ccccn1 (centres undefined)	-7%	.	-8%	9.3µM*	-8	2%	13µM*
Cn1ncc2c(Nc3ccc(Br)cc3)nc(Nc3ccc(Br)cc3)nc21	0%	14%	12%	33µM*	-4	4%	11µM*
CCN(CC)C(=O)C1CCCN(c2ncnc3c2c(-c2ccccc2)cn3-c2cccc(C)c2)C1 (centres undefined)	-1%	0%	.	?	.	.	.
CC[C@]12c3[nH]c4cc(-c5ccco5)ccc4c3CCN1C(=O)[C@@H](CC(=O)NC/C=C(\C)CCC=C(C)C)C[C@@H]2C(=O)N1CCN(C(=O)c2ccco2)CC1	.	16%	-1%	-25%	.	.	.
O=C1NC[C@H](Cc2ccccc2)N(C[C@H]2CCCN2C[C@H](Cc2ccccc2)N2C[C@H](Cc3ccccc3)N(CC3CCCCC3)C(=O)C2=O)C1=O	.	16%	-7%	?	6	-4%	?
c1ccc(N(c2ccccc2)c2nc(N3CCCC3)nc(-n3ccnc3)n2)cc1	-13%	-5%	-2%	9.3µM*	-2	-1%	6.3µM*
O=C1c2ccccc2C(=O)N1CC(O)COc1ccc(Cl)cc1 (centres undefined)	-8%	-1%	1%	-6%	.	.	.
CCCCN(C(=O)CCC(=O)Nc1cc(C)on1)C(C(=O)NC1CCCC1)c1ccc(F)cc1 (centres undefined)	1%	-5%	-7%	-16%	.	.	.
CCN(CC)c1ccc(-c2nn3c(-c4n[nH]c5c4CCC5)nnc3s2)cc1	312%	1%	-1%	?	2	-2%	40µM*
CCC(=O)N(CCC1(c2ccccc2OC)CCOC(C(C)C)C1)Cc1ccco1 (centres undefined)	-11%	-16%	-4%	?	3	7%	40µM*
Cc1cc(C)cc(N(C(=O)c2sc(C)nc2C)C(C(=O)NCc2ccco2)c2ccccc2)c1 (centres undefined)	1%	.	-2%	?	-10	9%	13µM*
NC1CCN(c2nc3c(cc2F)c(=O)c(C(=O)O)cn3-c2ccc(F)cc2F)C1 (centres undefined)	.	-14%	-3%	-5%	.	.	.
NC(=O)c1ccc(NC(=O)COC(=O)CC2CC3CCC2C3)cc1 (centres undefined)	.	-2%	-7%	3%	.	.	.
COc1ccc(CN(CCC(c2ccc(F)cc2)C2CCOC(C)(C)C2)C(=O)c2ccco2)cc1 (centres undefined)	79%	4%	-3%	?	-9	9%	?
CC(=O)c1cccc(N(C(=O)c2ccco2)C(C(=O)NC2CCCC2)c2ccccc2F)c1 (centres undefined)	-24%	-9%	-4%	23µM*	-1	4%	11µM*
CCc1cccc(CC)c1-n1c(SCC(=O)N2CCc3ccccc3C2)nnc1-c1cccnc1	-2%	-1%	-1%	52µM*	-1	1%	14µM*
O=C(Nn1c(C2CCCCC2)nc2ccccc2c1=O)c1ccc([N+](=O)[O-])cc1	-3%	2%	-1%	?	6	1%	-30%
CCOc1cccc(N(C(=O)Cc2cccs2)C(C(=O)NC2CCCCC2)c2cccn2C)c1 (centres undefined)	-12%	-2%	-2%	?	-2	7%	16µM*
SMILES	Anesthetic bind	ERG Ets-DNA blk	TSG101-PTAP inh	IDH1 R132H inh	IDH1 autofl	WT IDH1 inh	mIDH1 confirm
Cc1cccc(NC(=O)CSc2nc(=O)n(Cc3cccnc3)c3c2CCC3)c1C	6%	-2%	.	-2%	.	.	.
CCN(C(=O)c1cc2c(=O)[nH]c3ccc(C)cc3c2s1)c1ccc(F)cc1	-8%	15%	0%	-6%	.	.	.
CCN(C(=O)CSc1nc2n[nH]c(C)c2c(=N)n1-c1ccc(Cl)c(C)c1)c1cccc(C)c1	0%	-6%	0%	46µM*	-1	-11%	22µM*
COc1cccc(N(C(=O)Cc2cccs2)C(C(=O)NC2CCCC2)c2ccncc2)c1 (centres undefined)	3%	-7%	0%	-10%	.	.	.
O=C(CN1C(=O)C2CCCCC2C1=O)N1CCN(c2ccc(F)cc2)CC1 (centres undefined)	-9%	2%	-1%	1%	.	.	.
C=CCOC(=O)Nc1snnc1C	-5%	-4%	-1%	-5%	.	.	.
CCC(C)(C(=O)NC1CCCCC1)N(C(=O)c1ccccn1)c1ccc(C)cc1 (centres undefined)	-15%	-2%	-4%	1%	.	.	.
S=c1[nH]nc(COc2ccccc2)n1/N=C/c1ccc(Cl)c(Cl)c1	0%	42%	-8%	-2%	.	.	.
Cc1cc([N+](=O)[O-])cc2c1-c1ncccc1C2=Nc1ccccc1	2%	12%	0%	6%	.	.	.
Cc1cc(NC(=O)CCC(=O)N(c2ccc(F)cc2)C(C(=O)NC2CCCC2)c2ccccc2)no1 (centres undefined)	-11%	-2%	-4%	?	2	5%	40µM*
Cc1c(C(=O)N(C)C)sc2c1c(=O)n(-c1ccccc1C(F)(F)F)c(=O)n2Cc1cccc(F)c1	-17%	-3%	.	-12%	.	.	.
Cc1ccc(Sc2c(C)nn(C(=O)COc3ccc(F)cc3)c2C)cc1	8%	3%	.	23%	.	.	.
CC(C)CCNC(=O)C(c1ccc(O)cc1)N(C(=O)C1COc2ccccc2O1)c1cccc(O)c1 (centres undefined)	-18%	13%[15.4 µM]	-4%	?	6	14%	?
CCCn1c(C2CCCN2c2nc(-c3cccc(Br)c3)cs2)nc2ccccc21 (centres undefined)	-21%	-9%	0%	?	5	-3%	25µM*
CCOC(=O)c1ccc(N2C(=O)c3n[nH]c(-c4ccco4)c3C2c2ccc(OC)cc2OC)cc1 (centres undefined)	-20%	-5%	.	?	1	-1%	?
Cc1cccc(-n2c(SCC(=O)Nc3ccccc3Cl)nc3n[nH]c(C)c3c2=N)c1	-23%	-4%	.	?	-9	-2%	25µM*
